The list is not random: actives were taken first. Their share in the collection is about 1.4%.
SKBR3 24h inh: SK-BR-3 proliferation inhibitors; SK-BR-3 viability, CellTiter-Glo ATP luminescence, 24 h; active compounds read low; viability, % at 10 µM; 0.47% of 41,000 active; AID 847;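 active = viability at or below the median of all test compounds minus 3 SD, in both replicates if run twice, cut at about 45% in these data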;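 note: 100% = median untreated cell wells and 0% = median positive control drug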
Her2 expr inh: Her2 kinase expression inhibition; SKBR-3 HER2 protein level, AlphaScreen, 18-24 h; active compounds read low; AID 645; HER2 level % of control, % at 10 µM; 0.69% of 65,000 active;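 active = HER2 level under 5% of the carrier-only control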;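 note: 100% = DMSO carrier and 0% = 500 nM PU-H71 HSP90 inhibitor; lower value means stronger loss of Her2 protein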
PKA inh: PKA (human) kinase inhibition; P17612; inhibition, % at 6 µM; PKA Kemptide phosphorylation, Kinase-Glo ATP luminescence; 0.1% of 65,000 active;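 active = inhibition above the screen-wide mean inhibition plus 3 SD, cut at about 21% in these data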
mHtt clearance: compounds clearing mutant huntingtin protein; AID 853; inhibition, % at 1.5 µM; HeLa Exon1htt(103Q)mCFP, aggregate imaging; zero = plate's median compound well; 0.42% of 47,000 active;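 active = inhibition of aggregate fluorescence above about 70%, also judged a hit by eye on the cell image, limit read from the data, passing the limit was not always enough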;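 note: cells exposed to compound for three days before fixation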
ROCK2 blocker: blocks human Rho kinase 2 activity | AID 604 | purified ROCK2, Kinase-Glo ATP depletion luminescence | 0.35% of 60,000 active | inhibition, % at 6 µM | O75116;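 active = inhibition above the screen-wide mean inhibition plus 3 SD, cut at about 18% in these data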;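 note: plate controls were DMSO wells for no effect and Y-27632 control wells after no-enzyme background subtraction for full effect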
JNK3 blocker: inhibitors of human JNK3 kinase | 0.61% of 60,000 active | P53779 | inhibition, % at 8 µM | AID 746 | purified JNK3 kinase activity, HTS; in the data active = inhibition above about 17%;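 note: 0% = DMSO and 100% = reference inhibitor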
Target sequence (P53779 whole entry, looked up): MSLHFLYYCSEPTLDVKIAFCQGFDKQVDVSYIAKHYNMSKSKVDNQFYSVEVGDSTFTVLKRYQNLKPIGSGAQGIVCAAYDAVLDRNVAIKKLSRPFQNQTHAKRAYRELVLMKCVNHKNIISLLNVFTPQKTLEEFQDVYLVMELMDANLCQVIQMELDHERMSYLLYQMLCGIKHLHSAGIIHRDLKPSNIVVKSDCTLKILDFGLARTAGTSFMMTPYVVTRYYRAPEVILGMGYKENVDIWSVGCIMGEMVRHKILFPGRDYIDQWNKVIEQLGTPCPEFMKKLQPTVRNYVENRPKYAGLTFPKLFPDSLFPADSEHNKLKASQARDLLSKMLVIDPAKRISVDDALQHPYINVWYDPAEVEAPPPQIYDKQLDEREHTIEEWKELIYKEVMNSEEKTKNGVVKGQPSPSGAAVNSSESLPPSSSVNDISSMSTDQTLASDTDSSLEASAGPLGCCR
Starred values were filed as active, the others as inactive; · = not tested or not shown.

SMILES | SKBR3 24h inh | Her2 expr inh | PKA inh | mHtt clearance | ROCK2 blocker | JNK3 blocker
O=C(NCc1ccco1)c1cccc2c1C(=O)N(C1CCCCC1)C2 | · | 123 | -2 | · | -1 | 5
COc1ccc2c(c1OC)C(=O)OC2Nc1ccccc1S(=O)(=O)C(F)F (configuration not stated) | 97 | -21* | 7 | · | 6 | 3
CC1CCN(S(=O)(=O)c2ccc(Cl)cc2)CC1 | · | 170 | 4 | · | 0 | 4
CCOc1ccc(Br)cc1CC(=O)O | 129 | 119 | 0 | 75* | -12 | 2
COC(=O)[C@H](Cc1ccccc1)NC(=O)NCCC1=CCCCC1 | · | · | · | 38 | · | ·
O=C(Nc1nnc(C2CC2)s1)C1Cc2ccccc2CN1S(=O)(=O)c1ccccc1F (configuration not stated) | · | · | · | -7 | · | ·
CC(C)CCNC(=O)C1CCN(C(=O)N(C)C)CC1 | · | 120 | 7 | · | 8 | -1
COc1cccc2c(=O)c(C(=O)NCc3cccs3)c[nH]c12 | 90 | 93 | 7 | 11 | 4 | 37*
CC(C)(C)OC(=O)N[C@@H](Cc1ccccc1)c1nnc(S(=O)(=O)Cc2cccc(F)c2)o1 | 127 | -16* | 4 | · | 0 | 13
CCOC(=O)c1c(NC(=O)CSc2nc3cccnc3n2C)sc(C(C)=O)c1C | · | 101 | 12 | · | 4 | 7
O=C(CSc1ccc2ccccc2n1)c1ccc2c(c1)OCO2 | · | · | · | -5 | · | ·
CC(=O)Nc1cccc(-c2nnc(SCc3ccccc3C#N)n2C)c1 | 88 | 112 | 0 | · | -1 | -1
CC1=C(C)CS(=O)N(S(=O)(=O)c2ccc(Cl)cc2)C1 (configuration not stated) | 78 | 84 | 8 | -15 | -1 | 20*
CCOc1cc(N2CCOCC2)c(OCC)cc1NC(=O)c1cc(-c2ccco2)nc2ccccc12 | 44* | 23 | -2 | · | · | ·
CCn1c(=O)c(C(=O)Nc2nc3ccccc3[nH]2)c(O)c2ccccc21 | · | 0.9* | 7 | 2 | 8 | 4
Cn1c(C(=O)O)c(CC(=O)Nc2ccccc2F)c2ccccc21 | 30* | 75 | 0 | 10 | 1 | 5
Nc1nc(-c2ccccc2)cc(-c2ccccc2O)n1 | 45 | 45 | -2 | 30 | 12 | 35*
O=C(CSc1nc2ccccc2o1)NCCOc1ccccc1 | 94 | 123 | 5 | -30 | -4 | -4
COc1ccccc1C1CC(c2ccccc2)Nc2ncnn21 (configuration not stated) | 101 | 61 | 3 | 21 | 4 | -3
Cc1ccc(S(=O)(=O)NCCCOC(=O)Nc2ccncc2)cc1 | 67 | 122 | 18 | 14 | 23* | -1
Cc1oc2ccc(OCC(N)=O)cc2c1C(=O)OC(C)C | 70 | 114 | -3 | · | -1 | 32*
O=c1[nH]cnc2scc(-c3ccc(F)cc3)c12 | 88 | 146 | 7 | 10 | 11 | 8
O=C(c1n[nH]c(=O)c2ccccc12)N1CCN(c2ccccc2)CC1 | 75 | -20* | -3 | · | -3 | -3
COc1cccc(/C=N/n2c(C)c3c(C)nnc(C)c3c2C)c1O | 99 | 91 | -1 | · | 0 | -4
CCSC1(SCC)N=C(N)C2(C#N)C(c3ccccc3)NC3=C(CCC3)C12C#N (configuration not stated) | 88 | 91 | -2 | 29 | -2 | -3
SMILES | SKBR3 24h inh | Her2 expr inh | PKA inh | mHtt clearance | ROCK2 blocker | JNK3 blocker
Cc1ccc(S(=O)(=O)c2c(C)nn(C(C)(C)C)c2OC(=O)c2ccco2)cc1 | · | 84 | 1 | -55 | 3 | -5
Cn1nnnc1Sc1ncnc2scc(-c3ccc(F)cc3)c12 | · | -11* | -3 | -97 | 1 | -3
CCCN(CCC)C(=O)CC(c1ccccc1)c1cc(Br)ccc1O (configuration not stated) | · | · | · | 30 | · | ·
O=C(Nc1ccc(F)cc1)c1cc(S(=O)(=O)N2CCCCC2)cs1 | 95 | 113 | -5 | · | · | ·
NC(=O)c1ccccc1NC(=O)NC1CCCCC1 | · | · | · | 7 | · | ·
O=C(O)CCSc1ccc2ccccc2n1 | 86 | 103 | 3 | 38 | 4 | 28*
CCSC1(SCC)N=C(N)C2(C#N)C(c3ccc(OC)c(OC)c3OC)C12C#N (configuration not stated) | 100 | 3.5* | 3 | · | 8 | 0
COc1cc(Cl)c(S(=O)(=O)NCc2cccnc2)cc1Cl | 94 | 93 | 10 | · | 3 | 3
COc1ccc(-c2cc(N)n(S(=O)(=O)c3c(F)c(F)c(F)c(F)c3F)n2)cc1OC | · | -13* | -4 | -25 | -5 | -7
CCn1nnc(-c2ccccc2NS(=O)(=O)c2ccc(S(=O)(=O)N(C)C3CCCCC3)cc2)n1 | · | · | · | 11 | · | ·
CN(C)c1ccc(P(=O)(OCc2ccccc2)C(O)c2ccncc2)cc1 (configuration not stated) | 88 | 116 | 4 | 74* | 8 | 0
C=C1C(C(=O)N2CCOCC2)C1C(=O)N1CCOCC1 (configuration not stated) | · | 100 | 1 | · | 3 | -2
CCOC(=O)CC1=C(C(=O)OCC)C(c2ccc(C)o2)C(C#N)=C(N)O1 (configuration not stated) | 63 | 66 | -4 | · | 2 | -4
Cn1cc(C(=O)NC2CCCCC2)c(=O)c2cc(S(=O)(=O)N3CCCC3)ccc21 | 51 | -4.8* | 3 | · | 5 | 1
Cc1ccccc1NC(=O)Nc1ccccc1C(=O)NCc1ccccc1 | · | · | · | 28 | · | ·
Cc1ccc(N(CC(=O)NC2CC3CCC2C3)S(C)(=O)=O)cc1C (configuration not stated) | 90 | -28* | -4 | -49 | · | ·
CC(C)[C@H](NC(=O)OC(C)(C)C)c1nnc(S(=O)(=O)Cc2c(F)cccc2Cl)o1 | 157 | -13* | -5 | · | -2 | -7
Cc1ccccc1CS(=O)(=O)c1nnc([C@H](CC(C)C)NC(=O)OC(C)(C)C)o1 | 85 | -14* | 2 | · | 4 | 0
CCOC(=O)N1CCN(c2nc(-c3ccc(OC)cc3)no2)CC1 | · | 86 | -2 | 13 | -3 | -5
CNC(=O)c1[nH]cnc1C(=O)Nc1cccc(OC)c1 | 92 | 95 | 2 | 12 | 6 | 18*
CN(C)S(=O)(=O)c1ccc(N2CCOCC2)nc1 | 86 | 94 | -2 | 49 | 2 | -7
Cc1sc(N)nc1-c1cccs1 | · | · | · | 31 | · | ·
CCOC(=O)c1c(NC(=O)CSc2nnc(-c3ccccc3C)n2C)sc(C(C)=O)c1C | 71 | 93 | -11 | 76* | -6 | -3
CC(C)(C)C(=O)N=C1SC2CS(=O)(=O)CC2N1c1ccc2c(c1)OCO2 (configuration not stated) | 95 | 103 | -4 | · | -5 | -4
Cc1nc(NCc2ccco2)c2c3c(sc2n1)CCC3 | 58 | 61 | 8 | 58 | 8 | 6
CCOC(=O)N1CCC(n2c(=S)[nH]c3cc(OCC)c(OCC)cc3c2=O)CC1 | · | 0.2* | 8 | · | · | ·
CC(C)C(OC(=O)CN1C(=O)COc2ccccc21)C(=O)NC1CCCC1 (configuration not stated) | 92 | 80 | 1 | -44 | -3 | -3
CCN1C(c2ccc(F)cc2)=CS/C1=C(\C#N)c1nnc2n1-c1ccccc1SC2 | · | 82 | 6 | · | 3 | -7
CC(C)=CCSc1nnc([C@@H](NC(=O)OC(C)(C)C)C(C)C)o1 | 93 | 94 | -10 | · | -12 | -2
